Shown are actives, neighbours in structure and some others; about 2.9% of the full set was active somewhere.
D3 antag – D3 dopamine receptor (human) antagonism | P35462 | D3R cells, DiscoveRx beta-arrestin luminescence, antagonist mode; stronger effect = lower value | max response, negative = inhibition, % | hit rate 2.5% among 360,000; in the data active means max response below about -50%; inconclusive means no clear call, values can overlap the other calls
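Cells plated overnight at 1500 cells/well, then exposed to library compounds with dopamine controls for 90 minutes at 37 degrees C. DiscoveRx reagent added for 30–60 minutes at room temperature; luminescence read, quantitative HTS format.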
DRD3 agonist – activates the human D3 dopamine receptor | P35462 | D3R DiscoveRx beta-arrestin cells, luminescence, 90 min | max activation, % | hit rate 0.58% among 410,000; in the data active means max activation above about 30%
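Agonist-mode cell screen: cells plated at 1500/well and incubated overnight at 37 °C, then exposed to library compounds for 90 min at 37 °C. Detection reagent was added for 30–60 min at room temperature, and luminescence was read.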
B2AR arrestin – beta2AR (human) beta-arrestin recruitment activity | Potency, µM (highest dose often 46.1 µM), hits mostly activators | hit rate 0.02% among 330,000 | AID 492947 | beta-arrestin recruitment to beta2AR, cell-based reporter; active means well fitted activation curve with a large enough effect; inconclusive means small, poorly fitted or top-dose-only effect; further: nearly all actives have a fitted effect of over 65% in size
TSHR antagonist – human thyrotropin receptor antagonism. hit rate 0.2% among 330,000. AID 504810. TSHR-expressing cells, TSH-stimulated cAMP HTRF, 2 h; stronger effect = lower value. activity change, negative = inhibition, % at 11.5 µM. P16473;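 active means activity change below a set negative limit, meaning inhibition stronger than a set level, cut at about -70% in these data; inconclusive means activity change between two set negative limits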
Target sequence (P16473 whole entry, looked up): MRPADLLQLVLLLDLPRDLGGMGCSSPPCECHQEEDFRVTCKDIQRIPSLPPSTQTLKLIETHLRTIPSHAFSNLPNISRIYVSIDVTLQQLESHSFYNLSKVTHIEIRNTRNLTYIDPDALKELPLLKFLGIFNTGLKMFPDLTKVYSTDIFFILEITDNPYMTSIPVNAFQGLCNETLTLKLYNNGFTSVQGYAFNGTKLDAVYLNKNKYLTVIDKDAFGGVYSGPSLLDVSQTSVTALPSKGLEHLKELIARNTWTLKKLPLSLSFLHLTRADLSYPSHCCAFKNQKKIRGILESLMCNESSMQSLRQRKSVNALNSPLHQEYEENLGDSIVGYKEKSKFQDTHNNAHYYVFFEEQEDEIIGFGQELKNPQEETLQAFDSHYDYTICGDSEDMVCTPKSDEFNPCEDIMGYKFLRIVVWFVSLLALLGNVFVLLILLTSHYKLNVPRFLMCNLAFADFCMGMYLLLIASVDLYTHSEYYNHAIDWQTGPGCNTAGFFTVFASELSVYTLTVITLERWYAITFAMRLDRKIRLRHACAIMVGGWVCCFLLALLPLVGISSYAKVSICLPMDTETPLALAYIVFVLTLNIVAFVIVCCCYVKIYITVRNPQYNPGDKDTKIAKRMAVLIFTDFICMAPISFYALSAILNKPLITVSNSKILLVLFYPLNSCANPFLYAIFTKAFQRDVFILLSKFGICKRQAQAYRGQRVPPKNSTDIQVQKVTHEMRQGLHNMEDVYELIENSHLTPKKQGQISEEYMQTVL
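Antagonism was scored as loss of TSH-driven cAMP in TSHR cells, stimulated with 4nM TSH (EC80) for 2 hours at 37 deg C and detected by homogeneous HTRF competition immunoassay.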
Large screens that a line does not name were inactive; ! = not confirmed by another sample.

CSc1ccc(CCNC(=O)c2ccc(-c3nc(COc4ccc(C)cc4)c(C)o3)cc2)cc1	none (no result: D3 antag, B2AR arrestin, TSHR antagonist)
CCCC1(C)C(C#N)(C#N)C1(C#N)C#N	none (no result: D3 antag, DRD3 agonist, B2AR arrestin)
O=C(NC(c1ccc(Cl)cc1)c1cc(Cl)c2cccnc2c1O)c1cccnc1 (stereo not given)	D3 antag -100
CCCC(=O)Nc1nc2ccc3nc(C)sc3c2s1	none
COc1cc(OC)cc(C(=O)NC2CC3CCC(C2)N3C)c1 (stereo not given)	none
C[C@]12CC[C@@H]3c4ccc(O)cc4CC[C@H]3[C@@H]1CC[C@@H]2OC(=O)CCC1CCCC1	DRD3 agonist 45! (no result: B2AR arrestin, TSHR antagonist)
O=C(c1ccc2c3c(cccc13)CC2)C1CCCN(Cc2ccc(OCCO)cc2)C1 (stereo not given)	D3 antag -97
CCCCCn1c(NCc2ccc(OC)cc2)nc2ccccc21	none (no result: D3 antag, B2AR arrestin, TSHR antagonist)
CN(C)CCCOc1cccc(Oc2ccccc2)c1	D3 antag inconclusive
COCCn1c(C)cc(O)c(C(c2cccc(F)c2)N2CCN(c3ccccc3)CC2)c1=O (stereo not given)	none (no result: D3 antag, B2AR arrestin, TSHR antagonist)
CC1(C(=O)NS(=O)(=O)Cc2ccccc2C(F)(F)F)CCN1C(=O)Cc1ccsc1 (stereo not given)	none (no result: B2AR arrestin, TSHR antagonist)
Cc1ccc(S(=O)(=O)N2C[C@@H]3[C@H]4CC[C@H](C4)[C@@H]3[C@@H](C)[C@@H]2C2CCCCC2=O)cc1 (stereo not given in full)	none
COc1ccc(NC(=O)Cn2c(=O)n(Cc3nc(-c4ccccc4)no3)c(=O)c3ccccc32)cc1Cl	none (no result: D3 antag, B2AR arrestin, TSHR antagonist)
CN1c2ccc(Cl)cc2-c2nc(SCC(=O)NCc3ccccc3)ncc2S1(=O)=O	none (no result: D3 antag, B2AR arrestin, TSHR antagonist)
CCOC(=O)c1oc2ccccc2c1CN1CCN(C(=O)c2ccccc2)CC1	none
c1ccc(CNc2nc(N3CCN(Cc4ccccc4)CC3)nc3ccccc23)cc1	D3 antag -93
CC(C)(C)n1nnnc1C(c1cccs1)N(Cc1cccnc1)Cc1ccccc1Cl (stereo not given)	D3 antag -58
COc1cccc(-c2cnc3c(NC=O)cc(-c4cccc(C(=O)N(C)C)c4)cn23)c1	DRD3 agonist 72 (no result: B2AR arrestin, TSHR antagonist)
CC1(C)C2CCC1(CS(=O)(=O)N1CCOCC1)C(=O)C2 (stereo not given)	DRD3 agonist 36
COc1ccccc1N1CCN(Cc2cc3c(cc2Br)OCCO3)CC1	D3 antag -76
COc1ccc(C(CC(=O)N2CCCC2)c2c(OC)cc(OC)c3c(-c4ccccc4)cc(=O)oc23)cc1 (stereo not given)	none
O=C(CCn1cnc2onc(-c3ccc(F)cc3)c2c1=O)N1CCN(c2cccc(Cl)c2)CC1	none (no result: D3 antag, B2AR arrestin, TSHR antagonist)
Cc1ccc2nc(N3CCN(c4cccc(C(F)(F)F)c4)CC3)c3nnnn3c2c1	none (no result: D3 antag, B2AR arrestin, TSHR antagonist)
Cc1cc(Cl)ccc1NC(=O)CCS(=O)(=O)c1ccc2c(c1)CC(C)N2C(=O)C1CC1 (stereo not given)	none (no result: D3 antag, B2AR arrestin, TSHR antagonist)
C=CCNS(=O)(=O)c1ccc(OCC(=O)OCC)cc1	D3 antag -60
NS(=O)(=O)c1ccc(N2CCN(CCOc3ccc(Cl)cc3)CC2)nc1	DRD3 agonist 36
Cc1cccc(OCCNC(=O)c2cncc(Br)c2)c1	none
Cc1ccc(C(=O)NC(C#N)=C(Cl)Cl)cc1	D3 antag -61.1
N=C1SC(c2ccccc2)C(=O)N1c1ncc(Cc2ccccc2)s1 (stereo not given)	D3 antag -56
Cc1ccc2ccc(C(Nc3ccccc3)c3ccccc3)c(O)c2n1 (stereo not given)	D3 antag inconclusive (no result: B2AR arrestin, TSHR antagonist)
O=C(O)c1ccc(S(=O)(=O)NC2CCCCC2)cc1	D3 antag -59
CC(=O)N1CCCc2cc(S(=O)(=O)N(C)CC(=O)Nc3ccc(C)cc3C)ccc21	none (no result: D3 antag, B2AR arrestin, TSHR antagonist)
Cn1c(=O)[nH]c(=O)c2c1nc(SCCN1CCCCC1)n2CCCc1ccccc1	D3 antag -68
S=C(c1cn(CCOc2ccccc2)c2ccccc12)N1CCCC1	none
COCCCNc1ncnc2c1c(-c1ccccc1)cn2-c1ccc(C)c(Cl)c1	none (no result: D3 antag, B2AR arrestin, TSHR antagonist)
CC1=CN(S(=O)(=O)c2ccc(C)cc2)C[C@@H]2[C@H]3CC[C@H](C3)[C@H]12	D3 antag -65
Cc1ccccc1N1C(S)=C(C#N)C(=O)NC1c1cccs1 (stereo not given)	D3 antag -73 (no result: TSHR antagonist)
COC(=O)/C=C1\OCc2cc(OCc3ccccc3)ccc21	none (no result: B2AR arrestin, TSHR antagonist)
CCCN(Cc1cccs1)C(=O)Nc1ccc(F)c(Cl)c1	none (no result: D3 antag, B2AR arrestin, TSHR antagonist)
Cc1ccc(NC(=O)[C@H](NC(=O)[C@@H]2Cc3ccccc3CN2)c2ccccc2)cc1	D3 antag -99.7
CCc1ccc(C(=O)C(C)CN2CCCCC2)cc1 (stereo not given)	none (no result: D3 antag, B2AR arrestin, TSHR antagonist)
COc1ccc(OCCN2CCC(C(=O)NC(c3ccc(OC)cc3)c3ccccn3)CC2)cc1 (stereo not given)	D3 antag -66.8 (no result: B2AR arrestin, TSHR antagonist)
CCO[C@@H]1OC(C(=O)NC2CC2)=C[C@H](c2c[nH]c3ccccc23)[C@H]1CCCO	D3 antag -65
CCOc1c(Cl)cc(C(=O)NCCN2CCCCC2)cc1Cl	D3 antag -73.1
Cc1cc(C)nc(N/N=C/C2=C(O)CC(c3ccc(F)cc3)CC2=O)n1 (stereo not given)	D3 antag -121
Cn1cc(S(=O)(=O)c2ccccc2)c(=O)c2cc(F)c(N3CCCCCC3)cc21	none (no result: D3 antag, B2AR arrestin, TSHR antagonist)
Cc1ccc(NC(=O)COC(=O)c2ccc3c(c2)OCCO3)cc1S(=O)(=O)N1CCOCC1	none
CN(Cc1ccccc1)c1ccc(-c2nc(-c3ccccn3)no2)cc1[N+](=O)[O-]	DRD3 agonist 34 (no result: D3 antag, B2AR arrestin, TSHR antagonist)
Cc1cccc(C(=O)NCC2CCCO2)c1 (stereo not given)	D3 antag -53.7
Cc1ccc(NC(=O)CSc2nc3ccccc3c3nc(CCc4c(C)n[nH]c4C)nn23)c(C)c1	none (no result: D3 antag, B2AR arrestin, TSHR antagonist)
CCCCCn1c(=S)[nH]c2cc(C(=O)N3CCCC3)ccc2c1=O	none
CCCCCCSc1cccc(-c2nc3ccccn3c2NCc2ccccc2)c1	DRD3 agonist 96.1!
CCOC(=O)Cn1c(=O)oc2cc(S(=O)(=O)NCc3ccc(F)cc3)ccc21	none (no result: D3 antag, B2AR arrestin, TSHR antagonist)
Nc1c(C(=O)Nc2ccccc2)sc2nc3c(c(-c4ccco4)c12)CCC3	D3 antag -60
O=C(NC(c1ccccc1)c1ccc2ccccc2n1)C1CCN(CCOc2ccc(Cl)cc2)CC1 (stereo not given)	none (no result: B2AR arrestin, TSHR antagonist)
Cc1cc2c(cc1S(=O)(=O)CCC(=O)N1CCCCC1C)OCC(=O)N2 (stereo not given)	none (no result: D3 antag, B2AR arrestin, TSHR antagonist)
COc1ccc(CNc2nc(NCc3ccc(OC)c(OC)c3)n(C(=O)c3cccs3)n2)cc1OC	DRD3 agonist 45
Cc1nnc2c(N3CCN(c4ccc(F)cc4)CC3)nc3ccc(C(=O)c4ccccc4)cc3n12	none (no result: D3 antag, B2AR arrestin, TSHR antagonist)
Cc1nnc(NC(=O)c2ccc(S(=O)(=O)N3CC(C)OC(C)C3)cc2)o1 (stereo not given)	none
O=c1cc(N2CCCCC2)nc2n1CCCS2	DRD3 agonist 35
O=C(NCCN1CCN(C(=O)c2ccc(F)cc2)CC1)c1ccc(F)cc1	D3 antag -79.4
O=C(COC(=O)c1cccc(S(=O)(=O)N2CCc3ccccc3C2)c1)NCc1ccco1	none
Cc1c(Cl)cccc1NC(=O)CSc1nc(=O)[nH]c2c1CCCC2	none (no result: D3 antag, B2AR arrestin, TSHR antagonist)
CCCOc1ccc(C(=O)CCNc2ccc(C)c(Cl)c2)cc1	D3 antag -84
CC1CC(C)CN(CCCNC(=O)c2cc3c(=O)[nH]c4ccccc4c3n2C)C1 (stereo not given)	D3 antag -64
COCCN1C(=O)COc2ccccc2C1C(=O)Nc1ccc2c(c1)OCCO2 (stereo not given)	none (no result: B2AR arrestin, TSHR antagonist)
CSc1ccc(CCNC(=O)c2ccc(-c3nc(COc4ccccc4)c(C)o3)cc2)cc1	none (no result: D3 antag, B2AR arrestin, TSHR antagonist)
Cc1cccc(/C=N\Nc2cn[nH]c(=O)c2Cl)c1	D3 antag -82
